TEAD-YAP block: TEAD-YAP interaction inhibition; HEK-TIYL cells, TEAD-Gal4/YAP UAS-luciferase luminescence; 640,000 tested, 1.4% active; inhibition, % at 9.12 µM; in the data active = inhibition above about 32%;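 also: 0% = median of test compound wells and 100% = reference inhibitor wells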
FBW7 act: activators of human E3 ligase FBW7; Q969H0; AlphaScreen FBW7–phospho-cyclin E peptide binding, activator screen; normalized activity (activation), % at 26.1 µM; 650,000 tested, 0.13% active; AID 1259310; in the data active = normalized activity above about 1.9%;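 also: purified mutant Fbw7 with reduced substrate affinity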
GPR151 activ: activators of human GPR151; Q8TDV0; PathHunter beta-arrestin GPR151 cells, luminescence; activation, % at 11.2 µM; 650,000 tested, 1% active; in the data active = activation above about 4.9%;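 also: 0% = median of compound wells and 100% = cells with positive control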
Target sequence (Q8TDV0 whole entry, looked up): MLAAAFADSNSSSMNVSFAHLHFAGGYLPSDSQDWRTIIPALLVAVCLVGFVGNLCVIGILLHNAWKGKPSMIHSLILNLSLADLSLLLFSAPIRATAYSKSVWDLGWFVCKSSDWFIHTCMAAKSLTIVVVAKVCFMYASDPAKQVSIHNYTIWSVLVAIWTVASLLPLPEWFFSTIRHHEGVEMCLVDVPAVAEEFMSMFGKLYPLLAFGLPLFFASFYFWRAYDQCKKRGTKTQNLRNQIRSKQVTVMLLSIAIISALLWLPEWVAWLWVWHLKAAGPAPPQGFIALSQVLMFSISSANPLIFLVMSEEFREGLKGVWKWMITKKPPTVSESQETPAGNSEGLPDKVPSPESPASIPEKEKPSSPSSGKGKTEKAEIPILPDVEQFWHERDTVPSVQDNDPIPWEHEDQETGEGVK
MITF inh: inhibitors of human MITF. inhibition, % at 2.6 µM. O75030. AlphaScreen MITF homodimerization, bead proximity signal. AID 1259374. 650,000 tested, 0.91% active; in the data active = inhibition above about 50%;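 also: 0% = vehicle wells with protein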
MITF inh conf: confirmation of human MITF inhibitors | inhibition, % at 2.6 µM | 4,700 tested, 16% active | AlphaScreen MITF homodimerization, biotin/His-MITF beads | shares compounds with MITF inh;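 active = inhibition above a cutoff derived from the DMSO control wells, cut at about 28% in these data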;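 also: 0% = MITF dimer wells with DMSO only; inhibitors lower the bead chemiluminescence by keeping MITF from dimerizing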
AS interf DR: optically interferes with AlphaScreen signal in dose response; shares compounds with MITF inh; AID 1259373; 480 tested, 6% active; AlphaScreen optical interference counterscreen, cell-free; IC50, µM; call rule not given here
AS interf ctr: counter-screen: compounds optically interfering with AlphaScreen; shares compounds with MITF inh; LysRS AlphaScreen counterscreen, signal interference, triplicate; inhibition, % at 2.6 µM; 4,700 tested, 7.6% active;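 active = inhibition above a cutoff derived from the DMSO control wells, cut at about 30% in these data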
Numbers without * were called inactive; x = no result shown. Shown are actives, neighbours in structure and some others; about 3.5% of the full set was active somewhere.

SMILES	TEAD-YAP block	FBW7 act	GPR151 activ	MITF inh	MITF inh conf	AS interf ctr	others
COc1ccc2c(c1)CC(c1nc3ncc(-c4ccnc(N)n4)cc3[nH]1)CO2 (configuration not stated)	22	0	-1	18	x	x
O=C(O)c1cc(S(=O)(=O)Nc2ccncc2)ccc1O	4	0	1	66*	43*	9	AS interf DR=>7.1
COCCNCCOCCOc1c(C)cc(C)cc1Cl	6	0	0	53*	4	12
CC1CCN(CCCNC(=O)C2CC(=O)N(CCc3ccccc3)C2)CC1 (configuration not stated)	2	0	-2	107*	-9	-3
Nc1ccc(OCC[n+]2ccc(CCS(=O)(=O)O)cc2)cc1	-8	0	1	0	x	x
COc1cccc(COC(=O)Nc2ccc(-c3cn[nH]c3)cc2OCCN(C)C)c1	-11	1	0	15	x	x
O=C(NCCc1ccccc1)C1CCN(C(=O)NCc2ccccc2)CC1	1	0	0	6	x	x
CC(=O)Oc1cc(C(=O)OCC(=O)Nc2ccc(C)cc2)cc(OC(C)=O)c1OC(C)=O	-5	0	1	80*	56*	16	AS interf DR=>7
CC1=C(C#N)C(=O)N(CCCO)C(=O)/C1=C\c1ccc(-c2cccc(C(=O)O)c2)o1	-6	0	0	15	x	x
O=C(CNCc1ccc2c(c1)OCO2)Nc1ccc(N2CCCC2)cc1	-1	0	0	62*	21	23
COc1ccc(/C(C)=N\NC(=O)c2ccc([N+](=O)[O-])cc2)cc1OC	-4	0	0	-4	x	x
O=c1[nH]c2nc(-c3cccc(O)c3)cnc2n1-c1ccc(N2CCOCC2)cc1	-2	0	2	2	x	x
COc1ccc(OC)c(CN2CCC(C(=O)NC(C)c3ccccc3)CC2)c1 (configuration not stated)	-5	0	-1	52*	8	21
COc1ccc(CN(C)CCc2ccccn2)cc1	-10	1	0	83*	-5	0
COCCNCCOCCOc1ccc(C)cc1[N+](=O)[O-]	-8	0	-1	58*	11	10
Cc1cc(Br)ccc1OCCCCN1CCNCC1	0	0	0	66*	6	4
COc1ccc(-c2c(C)oc3cc(OCC(N)=O)ccc3c2=O)cc1OC	4	0	-1	61*	0	7
CCC(C)NC(=O)CCc1c(C)nc2cc(-c3cccc(F)c3)nn2c1C (configuration not stated)	6	0	1	6	x	x
COc1cccc(/C=N/Nc2nnc3c(n2)[nH]c2ccccc23)c1	-31	0	0	17	x	x
COC1CCN(c2ncn(-c3ccc(Nc4nccc(-c5cc(F)cc(N(C)C)c5)n4)cc3)n2)CC1	16	0	1	5	x	x
O=C(Cc1ccccc1)NCC(=O)OCc1ccc(Cl)cc1	-20	0	1	-4	x	x
O=C(Nc1cccc(C(F)(F)F)c1)c1cc2cc([N+](=O)[O-])ccc2oc1=O	-8	0	-2	3	x	x
COc1cc(OC)c(NC(=O)c2sc3nc(C)nc(N4CCN(C)CC4)c3c2C)cc1Cl	1	0	-1	-2	x	x
COCCCNCCOCCOc1c(C)cc(Cl)cc1C	-11	0	2	71*	-11	-6
CCC(C)(C)NC(=O)C(c1ccccn1)N(Cc1ccccc1F)C(=O)c1csnn1 (configuration not stated)	2	0	1	12	x	x
SMILES	TEAD-YAP block	FBW7 act	GPR151 activ	MITF inh	MITF inh conf	AS interf ctr	others
N#Cc1ccccc1NC(=O)CSc1nc2ccccc2s1	-1	0	1	-3	x	x
CCc1ccc(CN2CCN(Cc3cccc(OC)c3OC)CC2)cc1	-5	0	-1	64*	8	15
CCOC(=O)C(C)N1C(=O)S/C(=C/c2cc(C)n(-c3ccccn3)c2C)C1=O (configuration not stated)	-21	0	-1	5	x	x
COc1ccc(S(=O)(=O)NC(C)C(=O)O)cc1C (configuration not stated)	-7	0	3	-8	x	x
Brc1ccc(CN2CCN(c3ncccn3)CC2)cc1	5	0	0	54*	1	3
CCCCc1nc2ccccc2c(NC(=O)CN2CCN(C(=O)c3ccccc3)CC2)c1CCC	0	0	4	62*	16	22
Cc1cc(C)nc(NC(c2ccco2)c2ccc3cccnc3c2O)n1 (configuration not stated)	-32	0	-1	11	x	x
Cc1cccn2c(=O)c3cc(C(=O)Nc4ccc(F)cc4F)sc3nc12	1	0	0	-14	x	x
O=C(CN1CCCCC1)Nc1c2c(nc3ccccc13)CCCC2	4	0	1	66*	8	11
COc1ccc(OC)c(CN2CCCC(C(=O)N3CCCCC3)C2)c1 (configuration not stated)	0	0	0	78*	-15	-3
COc1cc(OC)c(OC)cc1C=NCC1COc2ccccc2O1 (configuration not stated)	6	0	3	18	x	x
Cc1cc(C)nc(SCC(=O)OC2CC(C)CCC2C(C)C)n1 (configuration not stated)	13	0	2	2	x	x
OCC1CCCN1c1nc(NCCc2ccc(O)cc2)c2ncn(-c3ccsc3)c2n1 (configuration not stated)	19	0	-2	6	x	x
Cn1c(=O)c2cc(C(=O)NCC3CCCO3)n(Cc3ccccc3)c2n(C)c1=O (configuration not stated)	-7	0	0	25	x	x
N#C/C(=C\c1c(Oc2ccccc2)nc2ccccn2c1=O)C(=O)N1CCOCC1	21	0	0	-9	x	x
CCC(=O)Nc1cc(CNC(=O)c2ccccn2)cc(C(=O)OC)c1	3	1	-2	18	x	x
CCN(CC(=O)Nc1cc(F)ccc1F)CC(=O)NC(C)C	-5	0	-1	63*	8	-2
C=CCNc1nc(-c2ccccn2)nnc1-c1ccccc1	-5	-1	3	70*	69*	100*
CCC(=O)NC(c1ccc2c(c1)OCO2)c1cc(Cl)c2cccnc2c1O (configuration not stated)	5	0	-1	14	x	x
CN(C)/C=C/C=C/C=C/C(=O)c1ccc(C(=O)/C=C/C=C/C=C/N(C)C)cc1	4	0	-1	84*	68*	10
CCCCOc1ccc(/C=C2\N=C(c3cccc(I)c3)OC2=O)cc1	0	0	-1	3	x	x

Compound activity deposited in PubChem by The Scripps Research Institute Molecular Screening Center.
